Measured values reported in the supplement of paper PMC11732987, “Enantioselective OTUD7B fragment discovery through chemoproteomics screening and high-throughput optimisation” (Communications Chemistry, 2025).

What was measured:
Experiment in all cases: log2 ratio of Biotin-Ahx-Ub-VS probe labelling (fragment/DMSO); higher = less target engagement (more negative = stronger competition), active = hit call of the paper (q ≤ 0.05, log2 ratio ≤ -1)
Conditions in all cases: compound concentration: 200 uM; treatment time: 3 h
USP34 = USP34 (UniProt Q70CQ2)
Procedure, shortened: (§1)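 Average log2 ratios of fragment over vehicle were obtained by unpaired t-test from global-median-normalised Spectronaut label-free quantities. Proteins with ≥2 unique peptides were included. HEK293T lysate (495 µg per sample) was treated in triplicate with fragment at 200 µM or vehicle for 3 h, then with Biotin-Ahx-Ub-VS at 0.5 µM final for 1 h, and labelled DUBs were NeutrAvidin-enriched and run by diaPASEF LC-MS/MS.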

USP36 = target: T1, USP36 (UniProt Q9P275)
T1 sequence (whole entry): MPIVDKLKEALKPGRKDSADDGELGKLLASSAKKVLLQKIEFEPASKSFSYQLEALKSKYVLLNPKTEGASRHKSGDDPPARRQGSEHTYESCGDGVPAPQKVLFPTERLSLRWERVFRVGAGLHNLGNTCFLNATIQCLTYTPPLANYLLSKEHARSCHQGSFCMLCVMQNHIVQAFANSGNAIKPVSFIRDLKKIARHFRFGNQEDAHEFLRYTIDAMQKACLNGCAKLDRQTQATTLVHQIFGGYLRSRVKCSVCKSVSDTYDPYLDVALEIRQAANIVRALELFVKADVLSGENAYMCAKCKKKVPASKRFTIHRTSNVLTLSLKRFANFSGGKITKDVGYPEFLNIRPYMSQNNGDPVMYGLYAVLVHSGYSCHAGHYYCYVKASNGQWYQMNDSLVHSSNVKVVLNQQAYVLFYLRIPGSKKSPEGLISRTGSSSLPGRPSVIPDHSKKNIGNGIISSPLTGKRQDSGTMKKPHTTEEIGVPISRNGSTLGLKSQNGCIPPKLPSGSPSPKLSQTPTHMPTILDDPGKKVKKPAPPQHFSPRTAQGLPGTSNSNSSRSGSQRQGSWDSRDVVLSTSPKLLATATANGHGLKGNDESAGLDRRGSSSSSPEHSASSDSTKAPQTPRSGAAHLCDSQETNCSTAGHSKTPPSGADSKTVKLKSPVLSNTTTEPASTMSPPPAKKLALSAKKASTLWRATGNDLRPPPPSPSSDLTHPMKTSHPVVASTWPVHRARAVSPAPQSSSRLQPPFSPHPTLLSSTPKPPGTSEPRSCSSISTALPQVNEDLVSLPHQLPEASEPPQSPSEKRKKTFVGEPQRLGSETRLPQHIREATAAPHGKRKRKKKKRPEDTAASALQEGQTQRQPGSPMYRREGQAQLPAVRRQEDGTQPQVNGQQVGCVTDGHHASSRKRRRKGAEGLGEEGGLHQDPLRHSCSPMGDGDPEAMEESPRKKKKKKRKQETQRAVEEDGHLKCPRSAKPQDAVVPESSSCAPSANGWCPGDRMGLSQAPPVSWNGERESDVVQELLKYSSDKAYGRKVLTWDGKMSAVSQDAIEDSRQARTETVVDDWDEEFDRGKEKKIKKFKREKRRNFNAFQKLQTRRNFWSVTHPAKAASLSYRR
Procedure, shortened: as §1

USP38 = target: T2, USP38 (UniProt Q8NB14)
T2 sequence (whole entry): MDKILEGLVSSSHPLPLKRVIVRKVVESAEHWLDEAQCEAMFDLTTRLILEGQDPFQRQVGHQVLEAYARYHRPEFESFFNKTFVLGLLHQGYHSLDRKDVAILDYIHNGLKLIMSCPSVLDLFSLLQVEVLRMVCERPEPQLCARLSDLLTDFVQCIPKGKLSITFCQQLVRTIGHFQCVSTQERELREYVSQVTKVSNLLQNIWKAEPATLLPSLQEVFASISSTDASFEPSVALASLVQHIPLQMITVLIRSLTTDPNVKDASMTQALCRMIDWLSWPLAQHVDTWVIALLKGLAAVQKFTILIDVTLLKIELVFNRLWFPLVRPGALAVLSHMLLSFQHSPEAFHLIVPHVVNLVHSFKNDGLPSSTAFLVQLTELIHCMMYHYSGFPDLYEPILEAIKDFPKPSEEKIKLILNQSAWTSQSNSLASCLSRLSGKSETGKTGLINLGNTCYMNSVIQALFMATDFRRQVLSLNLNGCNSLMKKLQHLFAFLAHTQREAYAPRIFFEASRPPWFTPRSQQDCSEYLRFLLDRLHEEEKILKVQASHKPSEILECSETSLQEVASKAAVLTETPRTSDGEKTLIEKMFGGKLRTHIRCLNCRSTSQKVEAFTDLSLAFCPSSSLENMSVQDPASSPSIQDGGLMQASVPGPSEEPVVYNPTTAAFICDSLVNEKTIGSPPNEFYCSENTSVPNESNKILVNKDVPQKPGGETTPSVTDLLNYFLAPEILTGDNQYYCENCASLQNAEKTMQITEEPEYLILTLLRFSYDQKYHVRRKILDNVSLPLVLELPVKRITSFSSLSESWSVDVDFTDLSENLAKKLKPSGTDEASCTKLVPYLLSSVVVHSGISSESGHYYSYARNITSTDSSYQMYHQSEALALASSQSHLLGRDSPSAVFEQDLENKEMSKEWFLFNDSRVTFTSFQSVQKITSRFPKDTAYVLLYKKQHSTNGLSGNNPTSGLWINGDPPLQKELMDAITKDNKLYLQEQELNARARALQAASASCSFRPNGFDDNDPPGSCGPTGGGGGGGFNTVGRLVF
Procedure, shortened: as §1

USP39 = target: T3, USP39 (UniProt Q53GS9)
T3 sequence (whole entry): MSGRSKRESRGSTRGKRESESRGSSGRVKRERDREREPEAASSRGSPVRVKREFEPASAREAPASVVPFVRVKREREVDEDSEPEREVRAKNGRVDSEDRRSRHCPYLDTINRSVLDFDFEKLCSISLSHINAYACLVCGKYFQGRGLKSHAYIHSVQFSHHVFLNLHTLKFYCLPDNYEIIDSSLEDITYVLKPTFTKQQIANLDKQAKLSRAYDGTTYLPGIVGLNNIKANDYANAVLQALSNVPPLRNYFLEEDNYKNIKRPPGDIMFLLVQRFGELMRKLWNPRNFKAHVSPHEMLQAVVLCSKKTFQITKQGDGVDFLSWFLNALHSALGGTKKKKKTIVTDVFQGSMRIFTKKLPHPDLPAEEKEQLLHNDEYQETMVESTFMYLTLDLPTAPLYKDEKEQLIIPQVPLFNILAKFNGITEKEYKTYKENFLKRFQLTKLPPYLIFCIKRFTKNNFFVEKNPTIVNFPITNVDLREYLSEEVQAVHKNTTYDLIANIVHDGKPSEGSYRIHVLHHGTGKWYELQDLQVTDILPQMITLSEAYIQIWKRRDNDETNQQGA
Procedure, shortened: as §1

USP4 = target: T4, USP4 (UniProt Q13107)
T4 sequence (whole entry): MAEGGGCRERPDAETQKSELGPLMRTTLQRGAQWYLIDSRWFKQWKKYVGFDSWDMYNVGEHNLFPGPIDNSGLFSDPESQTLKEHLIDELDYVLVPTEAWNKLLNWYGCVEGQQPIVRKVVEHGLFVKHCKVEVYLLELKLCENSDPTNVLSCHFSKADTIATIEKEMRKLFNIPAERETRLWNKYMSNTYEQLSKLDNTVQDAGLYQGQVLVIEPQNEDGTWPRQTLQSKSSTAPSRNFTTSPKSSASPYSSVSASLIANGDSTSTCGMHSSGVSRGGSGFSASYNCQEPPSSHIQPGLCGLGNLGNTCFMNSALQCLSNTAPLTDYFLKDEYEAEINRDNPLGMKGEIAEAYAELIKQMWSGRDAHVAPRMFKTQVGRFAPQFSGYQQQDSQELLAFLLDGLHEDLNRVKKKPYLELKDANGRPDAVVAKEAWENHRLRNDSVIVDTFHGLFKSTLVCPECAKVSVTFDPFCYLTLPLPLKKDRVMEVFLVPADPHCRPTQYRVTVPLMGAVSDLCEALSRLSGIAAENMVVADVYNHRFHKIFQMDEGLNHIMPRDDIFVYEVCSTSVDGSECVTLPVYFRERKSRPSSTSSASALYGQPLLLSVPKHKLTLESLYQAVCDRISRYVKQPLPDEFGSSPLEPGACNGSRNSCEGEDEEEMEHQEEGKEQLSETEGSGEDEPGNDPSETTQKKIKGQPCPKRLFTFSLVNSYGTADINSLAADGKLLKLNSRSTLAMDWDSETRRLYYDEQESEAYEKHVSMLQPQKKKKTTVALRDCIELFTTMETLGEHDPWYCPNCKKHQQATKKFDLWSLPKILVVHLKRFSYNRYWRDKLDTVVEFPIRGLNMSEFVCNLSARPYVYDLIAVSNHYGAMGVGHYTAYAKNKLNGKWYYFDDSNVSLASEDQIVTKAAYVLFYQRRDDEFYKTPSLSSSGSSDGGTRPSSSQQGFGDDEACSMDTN
Procedure, shortened: as §1

Measured: log2 ratio of Biotin-Ahx-Ub-VS probe labelling

Sequence of USP34 (Q70CQ2 whole entry, the tested form may be a part): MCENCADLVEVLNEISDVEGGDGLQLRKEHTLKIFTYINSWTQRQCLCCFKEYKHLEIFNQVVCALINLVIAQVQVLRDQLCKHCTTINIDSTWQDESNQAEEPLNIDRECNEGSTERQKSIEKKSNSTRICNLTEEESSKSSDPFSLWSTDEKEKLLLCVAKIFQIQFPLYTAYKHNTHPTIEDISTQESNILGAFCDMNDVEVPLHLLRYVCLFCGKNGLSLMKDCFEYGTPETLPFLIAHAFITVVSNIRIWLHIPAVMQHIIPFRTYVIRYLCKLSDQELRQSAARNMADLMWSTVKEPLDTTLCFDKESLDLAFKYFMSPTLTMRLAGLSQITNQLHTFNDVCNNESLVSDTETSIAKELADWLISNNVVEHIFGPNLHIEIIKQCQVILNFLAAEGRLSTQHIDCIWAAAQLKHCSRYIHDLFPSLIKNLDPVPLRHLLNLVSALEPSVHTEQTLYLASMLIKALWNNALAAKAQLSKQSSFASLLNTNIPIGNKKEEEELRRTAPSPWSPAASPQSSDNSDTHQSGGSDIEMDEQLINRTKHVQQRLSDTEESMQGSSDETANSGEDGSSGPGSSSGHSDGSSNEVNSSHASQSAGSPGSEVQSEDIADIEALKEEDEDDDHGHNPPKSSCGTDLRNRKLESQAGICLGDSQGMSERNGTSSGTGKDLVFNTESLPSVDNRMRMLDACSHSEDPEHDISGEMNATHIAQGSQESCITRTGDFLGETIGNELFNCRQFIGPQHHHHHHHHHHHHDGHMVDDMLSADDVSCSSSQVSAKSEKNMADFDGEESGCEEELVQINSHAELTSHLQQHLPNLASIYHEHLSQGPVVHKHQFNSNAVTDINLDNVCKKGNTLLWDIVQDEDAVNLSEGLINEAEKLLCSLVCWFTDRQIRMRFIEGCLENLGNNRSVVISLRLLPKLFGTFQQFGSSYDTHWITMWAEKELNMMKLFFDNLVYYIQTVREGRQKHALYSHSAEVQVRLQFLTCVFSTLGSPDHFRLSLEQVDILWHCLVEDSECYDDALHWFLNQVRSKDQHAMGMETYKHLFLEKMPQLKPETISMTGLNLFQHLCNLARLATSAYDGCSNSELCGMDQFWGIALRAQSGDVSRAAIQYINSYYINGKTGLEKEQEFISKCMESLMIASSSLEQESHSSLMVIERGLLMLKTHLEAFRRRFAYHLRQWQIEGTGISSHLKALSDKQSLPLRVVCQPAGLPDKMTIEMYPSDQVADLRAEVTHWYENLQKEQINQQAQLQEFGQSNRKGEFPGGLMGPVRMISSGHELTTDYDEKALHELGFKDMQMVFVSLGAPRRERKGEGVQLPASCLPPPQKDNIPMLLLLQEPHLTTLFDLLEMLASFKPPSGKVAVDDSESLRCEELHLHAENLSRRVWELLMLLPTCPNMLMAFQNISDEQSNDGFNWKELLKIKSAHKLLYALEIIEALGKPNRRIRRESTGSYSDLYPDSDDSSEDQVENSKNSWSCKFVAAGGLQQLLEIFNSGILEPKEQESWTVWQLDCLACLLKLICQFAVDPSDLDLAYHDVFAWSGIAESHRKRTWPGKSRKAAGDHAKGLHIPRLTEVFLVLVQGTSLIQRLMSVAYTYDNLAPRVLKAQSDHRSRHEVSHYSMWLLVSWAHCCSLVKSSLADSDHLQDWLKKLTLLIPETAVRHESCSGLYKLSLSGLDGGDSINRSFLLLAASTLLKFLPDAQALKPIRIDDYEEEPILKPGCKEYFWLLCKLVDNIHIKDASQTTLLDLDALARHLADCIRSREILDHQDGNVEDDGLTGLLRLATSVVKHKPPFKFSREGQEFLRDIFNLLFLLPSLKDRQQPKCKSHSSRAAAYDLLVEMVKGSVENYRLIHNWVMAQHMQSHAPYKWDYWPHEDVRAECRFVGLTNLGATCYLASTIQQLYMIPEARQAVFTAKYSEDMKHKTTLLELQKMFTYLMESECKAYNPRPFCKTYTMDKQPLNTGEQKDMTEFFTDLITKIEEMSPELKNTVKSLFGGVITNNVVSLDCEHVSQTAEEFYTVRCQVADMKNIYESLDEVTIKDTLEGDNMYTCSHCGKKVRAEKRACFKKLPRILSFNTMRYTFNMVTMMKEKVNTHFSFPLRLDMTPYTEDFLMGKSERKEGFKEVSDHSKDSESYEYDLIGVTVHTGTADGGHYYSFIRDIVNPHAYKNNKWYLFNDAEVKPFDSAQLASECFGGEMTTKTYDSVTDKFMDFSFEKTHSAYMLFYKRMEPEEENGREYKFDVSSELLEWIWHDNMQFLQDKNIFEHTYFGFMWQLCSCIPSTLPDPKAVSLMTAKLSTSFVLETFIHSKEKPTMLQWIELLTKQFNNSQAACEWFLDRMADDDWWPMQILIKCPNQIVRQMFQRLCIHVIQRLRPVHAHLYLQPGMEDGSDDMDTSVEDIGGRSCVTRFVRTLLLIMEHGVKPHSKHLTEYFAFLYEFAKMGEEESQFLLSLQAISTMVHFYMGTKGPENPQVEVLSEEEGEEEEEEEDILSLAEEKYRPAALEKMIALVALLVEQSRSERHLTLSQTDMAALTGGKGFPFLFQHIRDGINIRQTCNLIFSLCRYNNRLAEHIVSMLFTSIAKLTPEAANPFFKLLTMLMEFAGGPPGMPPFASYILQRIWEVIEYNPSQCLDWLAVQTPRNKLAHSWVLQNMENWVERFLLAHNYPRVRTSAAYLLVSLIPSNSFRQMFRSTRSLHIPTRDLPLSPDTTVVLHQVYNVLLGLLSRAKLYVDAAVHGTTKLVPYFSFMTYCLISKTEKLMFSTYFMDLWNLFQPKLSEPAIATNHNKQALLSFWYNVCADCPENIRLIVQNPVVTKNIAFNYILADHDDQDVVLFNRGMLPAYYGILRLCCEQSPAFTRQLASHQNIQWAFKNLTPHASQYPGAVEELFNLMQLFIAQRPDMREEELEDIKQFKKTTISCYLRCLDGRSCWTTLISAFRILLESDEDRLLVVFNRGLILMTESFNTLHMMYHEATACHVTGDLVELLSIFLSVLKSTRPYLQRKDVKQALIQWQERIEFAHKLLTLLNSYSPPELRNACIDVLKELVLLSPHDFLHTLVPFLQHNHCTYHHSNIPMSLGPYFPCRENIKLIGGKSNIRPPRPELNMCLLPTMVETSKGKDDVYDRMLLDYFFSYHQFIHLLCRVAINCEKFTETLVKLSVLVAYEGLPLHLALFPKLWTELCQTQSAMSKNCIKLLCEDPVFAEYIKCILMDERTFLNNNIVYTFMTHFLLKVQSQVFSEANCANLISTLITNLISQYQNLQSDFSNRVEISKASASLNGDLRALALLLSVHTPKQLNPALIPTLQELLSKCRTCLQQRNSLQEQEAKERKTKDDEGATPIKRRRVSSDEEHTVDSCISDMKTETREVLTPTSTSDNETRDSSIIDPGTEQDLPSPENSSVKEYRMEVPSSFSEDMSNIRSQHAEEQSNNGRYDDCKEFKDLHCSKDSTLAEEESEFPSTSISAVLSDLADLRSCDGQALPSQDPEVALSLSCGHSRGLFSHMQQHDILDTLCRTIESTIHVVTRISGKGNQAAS

O=C(CCl)N1CCC(c2noc3cc(F)ccc23)CC1
inactive: USP34 -0.276 | USP36 -0.165 | USP38 0.108 | USP39 0.43 | USP4 -0.235
